# Compound activity (PubChem)
# Compounds with a hit are over-represented: about 0.37% of the library has one in this group of screens.
# Rac1 act GTP bind: modulators of GTP binding to human Rac1 activated mutant; P63000; AID 764; GST-Rac1 activated beads, fluorescent GTP binding, flow cytometry; actives lie on both sides; 100% means binding = to untreated wells; percent activity (GTP binding), % at 10 µM; hit rate 0.11% among 190,000;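 active = GTP binding at least 20 percentage points away from the 100% baseline, in either direction, so actives lie on both sides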
# Cdc42 wt: changes GTP binding to wildtype human Cdc42; P60953; GST-Cdc42 beads, Bodipy-GTP binding, flow cytometry; actives lie on both sides; hit rate 0.2% among 190,000; percent activity (GTP binding), % at 10 µM;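 active = percent activity GTP binding at least 20 points away from the 100% baseline, either down as inhibitor or up as activator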;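 also: median bead fluorescence of bound Bodipy-FL-GTP at 100 nM; below 100% means less GTP binding so inhibitor and above means activator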
# Target sequence (P60953 whole entry, looked up): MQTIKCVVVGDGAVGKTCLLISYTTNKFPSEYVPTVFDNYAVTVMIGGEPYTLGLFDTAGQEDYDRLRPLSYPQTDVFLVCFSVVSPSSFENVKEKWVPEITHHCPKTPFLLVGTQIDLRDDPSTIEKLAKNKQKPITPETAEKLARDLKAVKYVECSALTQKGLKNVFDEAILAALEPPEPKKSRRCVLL
# Rab7 wt modul: alters GTP binding to wildtype dog Rab7; hit rate 0.055% among 190,000; GST-Rab7 beads, fluorescent GTP binding, flow cytometry; actives lie on both sides; untreated = 100%, excess cold GTP = 0%; GTP binding activity (percent of control), % at 10 µM;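 active = fluorescent GTP binding to Rab7 beads changed by at least 20 points from the 100% baseline, either direction, mostly lower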;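 also: median green fluorescence of bound Bodipy-FL-GTP per Rab7 bead population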
# Rab2A wt mod: changes GTP binding to wildtype dog Rab2A, up or down | P61105 | GST-Rab2 wt beads, Bodipy-GTP binding, flow cytometry | GTP binding activity, % at 10 µM | hit rate 0.19% among 190,000 | AID 760;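 active = GTP binding activity at least 20 points away from 100%, either lowered or raised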
# HRas wt GTP bind: changes GTP binding to wildtype human HRas | GST-Ras wt beads, Bodipy-FL-GTP binding, flow cytometry; actives lie on both sides | GTP binding activity, % at 10 µM | hit rate 0.14% among 190,000 | P01112;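 active = GTP binding activity at least 20% away from the 100% baseline, either lowered as inhibitor or raised as activator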
# Target sequence (P01112 whole entry, looked up): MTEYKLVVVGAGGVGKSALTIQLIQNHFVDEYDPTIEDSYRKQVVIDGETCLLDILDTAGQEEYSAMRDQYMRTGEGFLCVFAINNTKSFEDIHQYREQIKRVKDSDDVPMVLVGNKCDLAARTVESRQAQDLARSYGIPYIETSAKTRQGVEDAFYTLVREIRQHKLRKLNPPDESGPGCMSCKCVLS
# Rac1 wt GTP bind: alters GTP binding to wildtype human Rac1; GST-Rac1 beads, fluorescent GTP binding, flow cytometry; actives lie on both sides; 0 = cold GTP competed, 100 = untreated; GTP binding activity (% of control), % at 10 µM; hit rate 0.27% among 190,000; AID 757;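 active = GTP binding activity at least 20 points away from the 100% control level, either lower or higher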
# Hits are given with their value; n = inactive; [ ] = another dose, or the depositor's remark.
SMILES,Rac1 act GTP bind,Cdc42 wt,Rab7 wt modul,Rab2A wt mod,HRas wt GTP bind,Rac1 wt GTP bind
O=C1c2ccccc2-n2c1nc1ccccc1c2=O,n,n,n,n,n,77
O=C(CSc1ccc2nnc(-c3cccs3)n2n1)N1CCCC1,n,n,n,n,n,73
CCOC(=O)Cn1c(=O)c2c(nc3n2CCN3Cc2ccccc2)n(C)c1=O,n,n,n,n,n,n
NS(=O)(=O)c1ccc(CCN2C(=O)/C(=C\c3ccc(Cl)cc3)SC2=S)cc1,n,n,n,n,n,77
CCOC(=O)COc1ccc(Br)cc1/C=C/c1[nH]c(=O)[nH]c(=O)c1[N+](=O)[O-],n,n,n,n,n,n
COCCNC(=O)/C(C#N)=C/c1ccc(OCC(=O)NC2CCCCC2)cc1,n,n,n,n,n,n
C=CCN1C(=NC(=O)CCCC(=O)O)SC2CS(=O)(=O)CC21 (stereo unspecified),n,n,76,n,n,n
NC(=O)COC(=O)c1cccc2c1-c1ccccc1C2=O,n,78,n,78,n,72
Cc1ccc(NC(=O)C2=C(c3ccccc3)S(=O)(=O)CCS2(=O)=O)cc1,n,78.0,n,n,n,n
Cc1ccc(S(=O)(=O)N2CC3(C)CN(S(=O)(=O)c4ccc(C)cc4)CC(C)(C2)C3O)cc1 (stereo unspecified),n,126[activator],n,n,n,n
CC(=O)NNc1nc(-c2ccccc2)c2cc(Br)ccc2n1,n,n,n,n,n,n
O=C(Cc1ccc(Cl)cc1)Nc1ccc2c(c1)C(=O)NC2=O,n,n,n,n,n,n
COc1ccc(S(=O)(=O)Cc2ccc(C(=O)N3CCN(c4ccc(Cl)cc4)CC3)o2)cc1,n,n,n,n,n,n
CS(=O)(=O)N(Cc1ccccc1)c1ccc(C(=O)Nc2cccnc2)cc1,n,n,n,n,n,n
COc1cccc(N=Nc2c(N)[nH]n3c(=O)cc(-c4ccccc4)nc23)c1,n,n,n,n,n,n
CCc1nnc2c(N(C)C)nc3ccccc3n12,n,n,n,n,n,76
O=c1[nH]c(N/N=C/c2ccc(O)cc2)nc2ccccc12,n,n,n,77,76,77
COc1ccc(/C=N/n2c(N)c(S(=O)(=O)c3cccs3)c3nc4ccccc4nc32)cc1OC,74,61,75,49,56,57
COc1cccc(Oc2nnnn2-c2ccccc2)c1,n,n,n,n,n,n
COc1cc(/C=N/Nc2ccc(F)cc2F)cc(OC)c1OC,n,n,n,n,n,n
CCOC(=O)CSc1ccc2nnc(-c3cccs3)n2n1,n,n,n,n,n,n
Nc1[nH]n2c(=O)c3c(nc2c1N=Nc1ccccc1)CCCC3,n,72,n,71,73,n
Cc1sc2nc3c(SC(C)C(=O)O)cc(C(=O)c4ccccc4O)cn3c(=O)c2c1C (stereo unspecified),n,n,n,n,n,75
COc1ccc(-c2nn3c(-c4ccccn4)nnc3s2)cc1OC,n,n,n,79.0,n,74.0
N#C/C(=C/c1ccc(O)c([N+](=O)[O-])c1)C(=O)Nc1ccccc1,n,79,n,n,n,77
SMILES,Rac1 act GTP bind,Cdc42 wt,Rab7 wt modul,Rab2A wt mod,HRas wt GTP bind,Rac1 wt GTP bind
O=C1CC(c2cc([N+](=O)[O-])ccc2Cl)c2c(ccc3ccccc23)N1 (stereo unspecified),n,n,n,n,n,n
CC(C)Cc1csc(NC(=O)c2ccc(Cl)cc2)c1C(=O)O,n,n,n,n,n,n
CCc1ccc(NC(=S)N2CCN(c3cccc(OC)c3)CC2)cc1,n,n,n,n,n,n
N#C/C(=C/c1ccc([N+](=O)[O-])cc1)C(=O)Nc1ccccc1O,n,n,n,n,n,n
O=C(O)c1cccc(Oc2ccc([N+](=O)[O-])cc2)c1,120[activator],127[activator],n,121[activator],n,141[activator]
COc1ccc(C2=Nn3c(nnc3-c3ccccc3)SC2)cc1OC,n,n,n,n,n,78.0
O=C(/C=C/c1ccccc1)Nc1ccc(Br)cn1,n,n,n,n,n,n
